# Results taken from the supplement of paper PMC10849652.
# Targets with a hit are over-represented here; the source holds about 8,800 in all. About 0.5% of all pairs of compound and target were hits. A number with no mark means an inactive call.
# Legend:
# Assay in all cases: log2 fold change, soluble protein after heating vs DMSO (PISA); higher = thermal stabilisation; K562 lysate, 10 uM; active = over 0.2 and 3.5 SD of the protein, either way, in both replicates (recomputed)
# alvocidib = compound: CN1CC[C@H](c2c(O)cc(O)c3c(=O)cc(-c4ccccc4Cl)oc23)[C@H](O)C1 [alvocidib]
# Method in brief: (§1)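 Following dounce homogenisation of K562 pellets in PBS pH 7.4 with 1 mM MgCl2, crude extract at 1 mg/mL protein was incubated for 30 min with 10 μM compound. Aliquots were then heated for 3 min over 48°C-58°C and pooled, NP-40 was added to 0.5% at 4°C, and soluble protein was recovered as the supernatant at 21,000xg for 90 min. Channel-sum-equalised TMTpro 16plex LC-MS/MS quantified this protein. Each value, from duplicates, is a log-two fold change in thermal stability relative to solvent controls.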
# Tubastatin A = compound: CN1CCc2c(c3ccccc3n2Cc2ccc(C(=O)NO)cc2)C1 [Tubastatin A]
# Method in brief: as §1
# [1] = compound: CNC(=O)C1=CC=CC=C1NC2=NC(=NC=C2Cl)NC3=C(C=C(C=C3)N4CCOCC4)OC
# Method in brief: as §1
# defactinib = compound: CNC(=O)c1ccc(Nc2ncc(C(F)(F)F)c(NCc3nccnc3N(C)S(C)(=O)=O)n2)cc1 [defactinib]
# Method in brief: as §1
# [2] = compound: CNc1nc(-c2ccc3c(N)n[nH]c3c2)cc(N2C[C@@H](C(=O)NC3CCCCC3)CC[C@H]2C)n1
# Method in brief: as §1
# encorafenib = compound: COC(=O)N[C@@H](C)CNc1nccc(-c2cn(C(C)C)nc2-c2cc(Cl)cc(NS(C)(=O)=O)c2F)n1 [encorafenib]
# Method in brief: as §1
# [3] = compound: COC(=O)[C@H](CCSC)NC(=O)C1=C(C=C(C=C1)NC[C@H](CS)N)C2=CC=CC=C2
# Method in brief: as §1
# alisertib = compound: COc1cc(Nc2ncc3c(n2)-c2ccc(Cl)cc2C(c2c(F)cccc2OC)=NC3)ccc1C(=O)O [alisertib]
# Method in brief: as §1
# [4] = compound: COc1cc2nc(-c3cc(F)ccc3O)nc(N[C@@H]3CNC[C@H]3C(C)(C)O)c2cc1OC
# Method in brief: as §1
# gefitinib = compound: COc1cc2ncnc(Nc3ccc(F)c(Cl)c3)c2cc1OCCCN1CCOCC1 [gefitinib]
# Method in brief: as §1
# lapatinib = compound: CS(=O)(=O)CCNCc1ccc(-c2ccc3ncnc(Nc4ccc(OCc5cccc(F)c5)c(Cl)c4)c3c2)o1 [lapatinib]
# Method in brief: as §1
# pictilisib = compound: CS(=O)(=O)N1CCN(Cc2cc3nc(-c4cccc5[nH]ncc45)nc(N4CCOCC4)c3s2)CC1 [pictilisib]
# Method in brief: as §1
# crizotinib = compound: C[C@@H](Oc1cc(-c2cnn(C3CCNCC3)c2)cnc1N)c1c(Cl)ccc(F)c1Cl [crizotinib]
# Method in brief: as §1
# [5] = compound: C[C@H](C1=CC=C(C=C1)C(=O)NC2=C3C=CNC3=NC=C2)N
# Method in brief: as §1
# duvelisib = compound: C[C@H](Nc1ncnc2nc[nH]c12)c1cc2cccc(Cl)c2c(=O)n1-c1ccccc1 [duvelisib]
# Method in brief: as §1
# gandotinib = compound: Cc1cc(Nc2cc(CN3CCOCC3)c3nc(C)c(Cc4ccc(Cl)cc4F)n3n2)n[nH]1 [gandotinib]
# Method in brief: as §1
# tozasertib = compound: Cc1cc(Nc2cc(N3CCN(C)CC3)nc(Sc3ccc(NC(=O)C4CC4)cc3)n2)n[nH]1 [tozasertib]
# Method in brief: as §1
# doramapimod = compound: Cc1ccc(-n2nc(C(C)(C)C)cc2NC(=O)Nc2ccc(OCCN3CCOCC3)c3ccccc23)cc1 [doramapimod]
# Method in brief: as §1
# bafetinib = compound: Cc1ccc(NC(=O)c2ccc(CN3CC[C@H](N(C)C)C3)c(C(F)(F)F)c2)cc1Nc1nccc(-c2cncnc2)n1 [bafetinib]
# Method in brief: as §1
# [6] = compound: Cc1cccc(CC(=O)N2CCc3c2ccc(-c2cn(C)c4ncnc(N)c24)c3F)n1
# Method in brief: as §1
# Chain of UniProt Q92621 (Q92621 whole entry, looked up): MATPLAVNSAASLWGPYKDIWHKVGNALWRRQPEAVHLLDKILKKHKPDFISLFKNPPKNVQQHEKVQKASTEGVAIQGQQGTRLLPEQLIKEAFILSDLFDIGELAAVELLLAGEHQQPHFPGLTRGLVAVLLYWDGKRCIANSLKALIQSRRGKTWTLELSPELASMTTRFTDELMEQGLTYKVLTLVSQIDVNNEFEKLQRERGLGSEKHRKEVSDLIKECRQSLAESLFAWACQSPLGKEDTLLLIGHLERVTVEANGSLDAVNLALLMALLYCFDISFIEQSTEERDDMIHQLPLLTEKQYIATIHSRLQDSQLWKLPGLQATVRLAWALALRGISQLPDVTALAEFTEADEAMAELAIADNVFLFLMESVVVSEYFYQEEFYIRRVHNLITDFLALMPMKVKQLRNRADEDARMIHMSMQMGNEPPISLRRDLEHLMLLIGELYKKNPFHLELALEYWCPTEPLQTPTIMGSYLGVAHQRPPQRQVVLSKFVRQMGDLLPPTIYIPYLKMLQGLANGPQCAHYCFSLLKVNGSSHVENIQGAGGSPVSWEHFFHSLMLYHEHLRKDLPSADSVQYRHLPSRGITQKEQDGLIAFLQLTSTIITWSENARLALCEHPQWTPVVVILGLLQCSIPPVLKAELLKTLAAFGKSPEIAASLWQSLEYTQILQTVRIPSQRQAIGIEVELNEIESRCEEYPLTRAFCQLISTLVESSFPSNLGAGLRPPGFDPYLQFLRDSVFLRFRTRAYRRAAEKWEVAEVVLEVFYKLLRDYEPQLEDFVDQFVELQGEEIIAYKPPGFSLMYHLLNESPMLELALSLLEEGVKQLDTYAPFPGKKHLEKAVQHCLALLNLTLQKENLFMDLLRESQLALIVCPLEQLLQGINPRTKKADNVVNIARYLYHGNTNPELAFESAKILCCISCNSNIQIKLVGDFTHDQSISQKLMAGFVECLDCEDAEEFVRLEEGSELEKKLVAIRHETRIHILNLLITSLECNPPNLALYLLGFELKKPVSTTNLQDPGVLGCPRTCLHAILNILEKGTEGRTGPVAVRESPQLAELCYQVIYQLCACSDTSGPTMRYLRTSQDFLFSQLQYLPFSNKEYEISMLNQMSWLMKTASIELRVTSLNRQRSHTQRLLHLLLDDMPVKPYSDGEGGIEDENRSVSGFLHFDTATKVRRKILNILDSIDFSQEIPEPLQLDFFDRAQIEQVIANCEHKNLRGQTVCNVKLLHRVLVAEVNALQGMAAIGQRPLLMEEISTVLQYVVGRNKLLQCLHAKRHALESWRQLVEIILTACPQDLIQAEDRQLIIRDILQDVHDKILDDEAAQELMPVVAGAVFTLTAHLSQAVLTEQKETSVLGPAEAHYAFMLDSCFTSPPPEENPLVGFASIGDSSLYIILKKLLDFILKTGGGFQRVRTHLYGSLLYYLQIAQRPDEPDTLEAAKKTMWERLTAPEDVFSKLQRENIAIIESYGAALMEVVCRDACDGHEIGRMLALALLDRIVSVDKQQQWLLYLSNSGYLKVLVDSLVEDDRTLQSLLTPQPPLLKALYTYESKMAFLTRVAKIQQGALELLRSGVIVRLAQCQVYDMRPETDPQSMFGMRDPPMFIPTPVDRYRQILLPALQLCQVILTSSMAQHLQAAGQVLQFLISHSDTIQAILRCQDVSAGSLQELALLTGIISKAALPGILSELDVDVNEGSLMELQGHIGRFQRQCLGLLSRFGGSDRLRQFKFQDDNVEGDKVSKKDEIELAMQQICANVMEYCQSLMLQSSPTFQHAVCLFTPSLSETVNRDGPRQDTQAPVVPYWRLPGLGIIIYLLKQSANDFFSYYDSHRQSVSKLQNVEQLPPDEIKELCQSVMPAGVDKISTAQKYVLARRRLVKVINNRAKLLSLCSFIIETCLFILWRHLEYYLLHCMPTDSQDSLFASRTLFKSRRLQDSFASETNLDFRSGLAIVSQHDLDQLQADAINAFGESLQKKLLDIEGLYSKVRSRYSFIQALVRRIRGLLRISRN
# Chain of UniProt Q9UHQ1 (Q9UHQ1 whole entry, looked up): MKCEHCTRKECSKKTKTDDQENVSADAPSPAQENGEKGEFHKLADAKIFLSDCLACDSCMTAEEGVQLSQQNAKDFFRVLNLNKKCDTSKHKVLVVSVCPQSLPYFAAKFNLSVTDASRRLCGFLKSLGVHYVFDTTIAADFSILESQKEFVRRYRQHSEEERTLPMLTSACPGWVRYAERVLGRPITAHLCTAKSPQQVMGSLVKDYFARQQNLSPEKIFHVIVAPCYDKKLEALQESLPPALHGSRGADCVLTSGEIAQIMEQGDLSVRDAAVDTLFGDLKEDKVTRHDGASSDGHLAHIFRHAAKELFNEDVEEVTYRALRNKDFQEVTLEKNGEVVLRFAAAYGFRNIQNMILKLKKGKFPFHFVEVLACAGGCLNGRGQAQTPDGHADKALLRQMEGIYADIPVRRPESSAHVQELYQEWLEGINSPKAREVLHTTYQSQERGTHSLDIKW
# Chain of UniProt Q9NTK5 (Q9NTK5 whole entry, looked up): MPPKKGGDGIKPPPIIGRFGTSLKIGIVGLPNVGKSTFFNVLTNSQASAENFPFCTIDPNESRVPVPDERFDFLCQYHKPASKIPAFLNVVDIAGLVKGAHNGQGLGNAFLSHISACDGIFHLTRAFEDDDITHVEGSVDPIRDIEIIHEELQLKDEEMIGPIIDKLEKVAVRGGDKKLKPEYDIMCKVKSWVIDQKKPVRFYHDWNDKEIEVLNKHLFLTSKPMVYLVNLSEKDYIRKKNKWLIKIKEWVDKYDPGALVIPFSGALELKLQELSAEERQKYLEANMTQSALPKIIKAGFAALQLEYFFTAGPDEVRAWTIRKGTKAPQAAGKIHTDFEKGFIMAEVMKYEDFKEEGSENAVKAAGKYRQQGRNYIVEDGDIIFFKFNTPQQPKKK
# Chain of UniProt Q9BZD4 (Q9BZD4 whole entry, looked up): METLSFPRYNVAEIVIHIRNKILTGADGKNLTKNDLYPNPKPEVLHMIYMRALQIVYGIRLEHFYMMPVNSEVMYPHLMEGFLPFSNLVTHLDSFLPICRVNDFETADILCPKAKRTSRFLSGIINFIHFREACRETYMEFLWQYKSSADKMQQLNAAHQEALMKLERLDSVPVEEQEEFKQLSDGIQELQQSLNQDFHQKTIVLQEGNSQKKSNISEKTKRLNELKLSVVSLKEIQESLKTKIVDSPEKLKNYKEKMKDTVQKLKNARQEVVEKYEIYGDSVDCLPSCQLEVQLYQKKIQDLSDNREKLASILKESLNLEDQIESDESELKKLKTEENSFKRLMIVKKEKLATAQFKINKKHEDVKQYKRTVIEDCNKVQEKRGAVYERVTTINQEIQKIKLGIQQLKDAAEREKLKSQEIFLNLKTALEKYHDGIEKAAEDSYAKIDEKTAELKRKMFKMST
# Chain of UniProt Q9HBL8 (Q9HBL8 whole entry, looked up): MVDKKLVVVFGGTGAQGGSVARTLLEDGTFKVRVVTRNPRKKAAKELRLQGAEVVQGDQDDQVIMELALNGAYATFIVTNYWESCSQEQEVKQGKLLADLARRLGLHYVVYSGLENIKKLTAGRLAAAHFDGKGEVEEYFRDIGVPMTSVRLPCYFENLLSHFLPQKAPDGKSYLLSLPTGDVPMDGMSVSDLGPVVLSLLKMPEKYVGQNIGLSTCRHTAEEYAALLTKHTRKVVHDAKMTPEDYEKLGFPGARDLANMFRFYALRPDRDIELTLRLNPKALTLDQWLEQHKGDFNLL
# Chain of UniProt Q86XI2 (Q86XI2 whole entry, looked up): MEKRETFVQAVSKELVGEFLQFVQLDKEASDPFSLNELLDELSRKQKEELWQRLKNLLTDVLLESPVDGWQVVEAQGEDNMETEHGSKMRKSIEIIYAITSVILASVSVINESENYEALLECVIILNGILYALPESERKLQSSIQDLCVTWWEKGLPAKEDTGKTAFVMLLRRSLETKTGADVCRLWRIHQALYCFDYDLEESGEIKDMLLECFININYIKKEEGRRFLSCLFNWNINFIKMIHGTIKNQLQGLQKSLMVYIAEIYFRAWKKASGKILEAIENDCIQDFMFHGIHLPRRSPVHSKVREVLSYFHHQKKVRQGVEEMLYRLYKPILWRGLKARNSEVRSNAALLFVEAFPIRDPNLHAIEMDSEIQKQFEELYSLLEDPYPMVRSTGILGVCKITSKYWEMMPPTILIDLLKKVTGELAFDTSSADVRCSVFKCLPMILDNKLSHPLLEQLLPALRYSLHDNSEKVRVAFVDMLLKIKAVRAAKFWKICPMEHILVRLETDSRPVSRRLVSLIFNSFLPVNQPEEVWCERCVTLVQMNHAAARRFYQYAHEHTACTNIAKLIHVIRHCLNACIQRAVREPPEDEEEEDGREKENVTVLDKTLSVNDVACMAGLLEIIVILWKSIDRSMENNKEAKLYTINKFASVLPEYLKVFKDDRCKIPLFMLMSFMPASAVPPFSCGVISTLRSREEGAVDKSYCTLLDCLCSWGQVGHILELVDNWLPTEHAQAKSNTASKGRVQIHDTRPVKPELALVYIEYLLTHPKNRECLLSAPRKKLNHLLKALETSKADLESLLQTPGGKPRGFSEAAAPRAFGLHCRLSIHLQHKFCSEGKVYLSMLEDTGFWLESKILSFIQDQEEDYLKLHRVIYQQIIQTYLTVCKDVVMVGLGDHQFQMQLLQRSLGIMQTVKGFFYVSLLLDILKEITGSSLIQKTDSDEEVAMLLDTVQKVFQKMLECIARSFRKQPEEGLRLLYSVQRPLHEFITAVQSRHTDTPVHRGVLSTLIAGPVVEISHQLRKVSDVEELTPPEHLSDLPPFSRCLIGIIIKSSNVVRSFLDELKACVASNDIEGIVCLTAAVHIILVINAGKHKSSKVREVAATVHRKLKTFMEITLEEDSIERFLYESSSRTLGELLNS
# Chain of UniProt O00483 (O00483 whole entry, looked up): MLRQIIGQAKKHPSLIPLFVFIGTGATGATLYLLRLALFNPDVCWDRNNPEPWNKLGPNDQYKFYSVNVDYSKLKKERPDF
Target,log2 fold change (alvocidib),log2 fold change (Tubastatin A),log2 fold change [1],log2 fold change (defactinib),log2 fold change [2],log2 fold change (encorafenib),log2 fold change [3],log2 fold change (alisertib),log2 fold change [4],log2 fold change (gefitinib),log2 fold change (lapatinib),log2 fold change (pictilisib),log2 fold change (crizotinib),log2 fold change [5],log2 fold change (duvelisib),log2 fold change (gandotinib),log2 fold change (tozasertib),log2 fold change (doramapimod),log2 fold change (bafetinib),log2 fold change [6]
NDUFA4 (UniProt O00483),0.022,0.055,0.054,0.143,0.004,0.028,0.009,0.055,-0.079,-0.133,0.124,0.017,0.02,0.009,0.059,-0.294 (active),-0.01,0.02,0,-0.026
NUDT5 (UniProt Q9UKK9),-0.137,0.052,-0.01,0.072,-0.018,0.034,0.006,0.004,0.003,-0.002,0.003,-0.036,0.007,-0.299 (active),0.051,0.211,-0.018,-0.015,-0.016,0.212
OTUD7B (UniProt Q6GQQ9),-0.052,-0.099,0.005,0.022,-0.011,0.042,0.049,-0.006,-0.031,0.062,0.033,0.025,-0.099,0.006,-0.041,0.032,-0.01,-0.012,-0.003,0.003
NELFCD (UniProt Q8IXH7),0.015,-0.148,0.047,0.041,-0.055,0,0.073,0.023,-0.006,-0.009,-0.035,-0.048,-0.043,0.074,0.017,-0.087,-0.025,0.045,-0.105,-0.029
NCK1 (UniProt P16333),0,-0.097,0.023,-0.02,-0.008,0.008,-0.068,-0.003,-0.007,0.026,0.025,0,-0.024,0.065,0.014,-0.051,0.005,0.03,-0.033,-0.024
NUP133 (UniProt Q8WUM0),-0.08,-0.111,-0.007,0.035,-0.028,0.039,0.002,-0.009,0.011,-0.003,-0.007,-0.01,-0.093,-0.075,-0.01,0.251 (active),0.042,0.061,-0.074,0.218
NCAPG2 (UniProt Q86XI2),-0.014,-0.217,-0.008,0.023,0.04,0.002,-0.018,0.004,-0.01,0.038,-0.062,-0.006,-0.048,-0.108,-0.052,-0.011,0.023,0.062,-0.074,0.143
NARF (UniProt Q9UHQ1),0.001,0.011,0.031,-0.015,-0.014,0.047,0.003,-0.021,-0.019,-0.007,-0.027,0.01,0.032,0.001,0.029,0.008,0.02,0.012,-0.008,-0.04
NAA30 (UniProt Q147X3),-0.03,0.051,-0.023,0.002,0.023,-0.032,0.008,0.039,-0.066,0.015,-0.021,-0.028,-0.01,-0.025,-0.037,0.012,0.015,-0.028,0.042,0.06
NUP205 (UniProt Q92621),-0.02,-0.078,0.012,0.015,-0.003,0.016,-0.081,0.008,0,-0.018,-0.03,-0.041,-0.1,-0.047,-0.008,-0.143,0.015,0.043,-0.089,0.031
NMRAL1 (UniProt Q9HBL8),0,0.036,-0.044,-0.003,0.026,-0.003,0.406 (active),0.021,0.001,-0.002,-0.003,0.105,-0.017,0.695 (active),0.08,-0.01,-0.051,0.036,0.005,0.011
NUF2 (UniProt Q9BZD4),0,-0.13,0.03,0.021,-0.007,0.027,0.264 (active),-0.012,0.013,-0.033,-0.002,-0.028,-0.024,-0.023,-0.019,-0.103,0.023,0.008,-0.087,0.053
MRPS12 (UniProt O15235),-0.015,0.026,-0.021,0.015,0.067,0.011,-0.168,-0.027,-0.053,-0.032,0.006,-0.024,-0.019,0.003,-0.022,-0.022,0.048,0.03,0.036,-0.003
OLA1 (UniProt Q9NTK5),-0.002,-0.095,0.019,-0.029,-0.02,0.008,-0.004,0.017,0.011,-0.026,-0.009,0.013,-0.005,-0.088,0.007,-0.035,0.025,0.018,0.024,0.052
PARP14 (UniProt Q460N5),0.009,-0.238,-0.15,-0.007,-0.09,0.021,0.082,-0.127,0,-0.014,-0.018,-0.057,-0.154,0.148,-0.13,-0.123,-0.013,-0.013,-0.081,0
